# In the library only some 11% were active in any assay of this set; here they are far more common.
# JMJD2A Tudor inh: inhibitors of human JMJD2A Tudor domain; 4.4% of 390,000 active; AlphaScreen JMJD2A-Tudor / H3K4me3 peptide binding; O75164; Potency, µM (doses to about 114 µM), inactives show top-dose activity change, negative = inhibition, actives largely listed as inhibitors; AID 504339; note: potency is the fitted concentration of half-maximal effect; % is set by controls: 0 for no effect and ±100 for the full control effect; nearly all actives have a fitted effect of over 50% in size
# Target sequence (O75164 whole entry, looked up, the tested form may be a part): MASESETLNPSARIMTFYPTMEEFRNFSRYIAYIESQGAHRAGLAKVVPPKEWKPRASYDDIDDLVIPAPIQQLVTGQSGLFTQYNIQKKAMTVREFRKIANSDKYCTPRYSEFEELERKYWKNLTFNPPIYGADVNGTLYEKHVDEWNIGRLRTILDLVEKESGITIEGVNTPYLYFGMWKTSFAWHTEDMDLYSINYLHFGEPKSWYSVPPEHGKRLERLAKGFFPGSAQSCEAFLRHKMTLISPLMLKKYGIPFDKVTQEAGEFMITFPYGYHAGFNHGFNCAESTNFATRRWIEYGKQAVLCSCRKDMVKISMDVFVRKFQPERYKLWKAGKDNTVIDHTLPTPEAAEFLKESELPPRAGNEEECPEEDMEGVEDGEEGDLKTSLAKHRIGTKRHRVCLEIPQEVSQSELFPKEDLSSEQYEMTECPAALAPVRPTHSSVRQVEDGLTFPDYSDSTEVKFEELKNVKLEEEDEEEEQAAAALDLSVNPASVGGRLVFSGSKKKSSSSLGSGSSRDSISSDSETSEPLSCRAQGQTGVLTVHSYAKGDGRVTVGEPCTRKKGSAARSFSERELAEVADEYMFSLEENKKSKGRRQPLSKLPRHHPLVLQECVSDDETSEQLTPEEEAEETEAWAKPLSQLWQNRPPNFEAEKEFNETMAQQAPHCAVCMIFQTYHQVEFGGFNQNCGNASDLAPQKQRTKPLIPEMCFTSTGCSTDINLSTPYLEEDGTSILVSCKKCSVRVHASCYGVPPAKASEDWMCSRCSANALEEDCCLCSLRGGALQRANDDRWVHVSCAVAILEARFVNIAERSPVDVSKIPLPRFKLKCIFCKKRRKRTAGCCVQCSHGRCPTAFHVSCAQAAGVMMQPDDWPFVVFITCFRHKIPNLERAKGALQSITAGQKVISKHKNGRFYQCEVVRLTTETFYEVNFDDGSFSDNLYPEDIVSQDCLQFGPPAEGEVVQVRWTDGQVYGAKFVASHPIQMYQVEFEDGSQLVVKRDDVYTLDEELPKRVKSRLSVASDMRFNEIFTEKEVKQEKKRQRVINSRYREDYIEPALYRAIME
# L3MBTL1 inh: inhibitors of human L3MBTL1. 0.66% of 230,000 active. AID 485360. Q9Y468. Potency, µM (top dose mostly 57.1 µM), for the others: at the highest dose activity, negative = inhibition, usual class: inhibitors. AlphaScreen L3MBTL1–H3K9me1 peptide binding; note: potency is the fitted concentration of half-maximal effect; % is set by controls: 0 for no effect and ±100 for the full control effect; nearly all actives have a fitted effect of over 60% in size
#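 Displacement of a biotinylated histone H3(1-15) peptide monomethylated at Lys9 (75 nM) from L3MBTL1 (50 nM) was measured by AlphaScreen after a 30 min room-temperature compound incubation; cefsulodin titration served as intraplate control.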
# BAZ2B inh: blocks human BAZ2B; 4.4% of 360,000 active; Potency, µM (doses to about 114 µM), for inactives: at the top dose activity change, negative = inhibition, hits mostly inhibitors; Q9UIF8; AlphaScreen BAZ2B-H3K14Ac peptide displacement; note: potency is the fitted concentration of half-maximal effect; % is set by controls: 0 for no effect and ±100 for the full control effect; nearly all actives have a fitted effect of over 60% in size
#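 Complex of BAZ2B and biotin-H3K14Ac (50 nM apiece) forms over 30 min at RT, then faces library compounds up to 110 uM for another 30 min; AlphaScreen beads added, 20 min dark incubation, luminescence read.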
# PI5P4Ka inh: blocks human PI5P4K alpha kinase activity. PI5P4Kalpha enzyme, ADP-Glo luminescence, 60 min; stronger effect = lower value. max response, %. 1.2% of 330,000 active. P48426. AID 652105; active = max response of -50% or lower; inconclusive = between -30% and -50%; inactive = -30% or higher; note: value at the top dose of about 77 µM; % is set by controls: 0 for no effect and ±100 for the full control effect
#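 Luminescence from ADP-Glo served as readout of PI5P4Kalpha activity in a qHTS format. Reaction: enzyme, substrate, compound, ATP at 5 microM final, 60 min at RT.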
# G9a block: inhibitors of human histone lysine methyltransferase G9a; Potency, µM (doses to about 102 µM), inactives show at the top dose activity, negative = inhibition, actives largely listed as inhibitors; 8.8% of 350,000 active; AID 504332; G9a H3K9 monomethylation, AlphaScreen, 2 h; Q96KQ7; note: potency is the fitted concentration of half-maximal effect; % is set by controls: 0 for no effect and ±100 for the full control effect; nearly all actives have a fitted effect of over 75% in size
#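 Signal arises when biotinylated H3K9 peptide, once monomethylated, bridges streptavidin donor and antibody-captured acceptor beads. Enzyme at 20 nM was preincubated 15 min with test compounds; peptide 500 nM and SAM 20 uM then reacted for 2 h.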
# HP1b binding inh: blocks HP1-beta chromodomain binding to methylated histone tails; P83916; AlphaScreen HP1-beta / biotin-H3K9me3 peptide binding; Potency, µM (titrated, usually from 114 µM), without a hit: at the highest dose activity change, negative = inhibition, actives largely listed as inhibitors; 0.56% of 390,000 active; AID 540317; note: potency is the fitted concentration of half-maximal effect; nearly all actives have a fitted effect of over 70% in size
#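 HP1-beta protein (50 nM final) preincubated 30 min at room temperature with biotinylated H3(1-18)K9me3 peptide (50 nM) in PBS pH 7.4, 0.01% Tween-20, then compound added for 30 min. AlphaScreen streptavidin donor/nickel chelate acceptor beads (10 ug/mL final), 30 min dark, luminescence read.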
# * = called active by the depositor; ? = inconclusive; . = no result shown; ! = not confirmed by another sample; [ ] = another dose, or the depositor's remark. Unless noted, calls come from the whole dose curve; as a rule, active = well fitted inhibition curve with a large enough effect; inconclusive = small, poorly fitted or top-dose-only effect; inactive = no such curve, though single readings can be large or run the other way.
SMILES,JMJD2A Tudor inh,L3MBTL1 inh,BAZ2B inh,PI5P4Ka inh,G9a block,HP1b binding inh
CCCN(CCC)[C@@H]1CCc2c(OC)cccc2[C@@H]1C,.,.,.,.,15%[59 µM],.
CCOC(=O)c1cc(C)sc1/N=C/C1C(=O)NC(=S)NC1=O,?,-17%,-33%,?,40µM*,-16%
Cc1ccc(-n2nc(C)c3c2OC(N)=C(C#N)C3c2cccs2)cc1 (stereo unspecified),-1%,-22%,35µM*,1,35µM*,37%
CN1C(=O)C(Cc2c[nH]c3ccccc23)C(=O)N(C)C1=O,.,-15%,-5%,.,13µM*,.
COc1cc(C2c3cc4c(cc3CC3COC(=O)C32)OCO4)cc(OC)c1O (stereo unspecified),89µM*,.,.,1,.,11%
O=C1NC(=O)N(c2ccc3c(c2)OCO3)C(=O)/C1=C\c1ccc(N2CCCCC2)o1,-12%,-5%,-28%,-4,-12%[59 µM],24%
CCCn1c(C)c(C(=O)c2ccc3ccccc3c2)c2ccccc21,.,.,.,.,-4%[59 µM],.
Cn1sc(Cl)cc1=O,.,.,.,.,-27%[12.7 µM],.
O=C(NCCCN1CCCC1)c1ccc2c(c1)N(Cc1cccc(Cl)c1)C(=O)c1ccccc1S2=O (stereo unspecified),-20%,.,-11%[57.1 µM],-5,40µM*,19%
CNCCc1c[nH]c2ccc(O)cc12,22µM*,.,.,6,10µM*,?
O=c1cccc2n1CC1CC2CN(Cc2c(Cl)cccc2Cl)C1 (stereo unspecified),-36%,6%,56µM*,.,35µM*,8%
C=CCn1c(O)c(/C(CC)=N/NC(=S)Nc2ccccc2)c(=O)[nH]c1=O,-10%,0%,-10%,-26,.,18%
O=c1oc2ccccc2cc1-c1cn2cc(Cc3ccc(F)cc3)sc2n1,-4%,.,30%,.,51%[59 µM],58%
COc1ccccc1CN1CCN(C(=O)COc2cccc(C)c2)CC1,32µM*,4%,50µM*,2,?,?
O=C(NC1(C(F)(F)F)Oc2ccccc2O1)N1CCC2(CC1)OCCO2,45µM*,?,-5%,.,1.8µM*,?
COC1C(O)C(C)O[C@H](OC2CC[C@@]3(C=O)C4CC[C@]5(C)C(C6=CC(=O)OC6)CC[C@@]5(O)C4CC[C@@H]3C2)C1O (stereo partly specified),.,.,.,.,-7%[2.33 µM],.
Cn1cccc1CN1CCN(C(=O)COc2ccccc2)CC1,7.1µM*,-3%,45µM*,-10,?,?
CN1C(=O)C(=CN2CCN(C(=O)c3ccco3)CC2)C(=O)N(C)C1=S,-9%,6%,5%,-18,?,48%
CCc1ccc2c(CN3CC=C(c4ccccc4)CC3)cc(=O)oc2c1,-10%,4%,-9%,7,-12%[59 µM],19%
O=[N+]([O-])c1ccc(S(=O)(=O)N2CCn3cccc3C2c2ccccc2F)cc1 (stereo unspecified),?,.,32µM*,.,?,13%
O=C1NC(=O)C(CCc2ccncc2)(CCc2ccccn2)C(=O)N1c1ccc(Br)cc1 (stereo unspecified),-10%,12%,89µM*,2,2%[12.7 µM],37%
CC1=NN(c2ccccc2)C(=O)/C1=C/c1c(O)[nH]c(=S)[nH]c1=O,79µM*,-9%,?,?,?,-2%
C=CCc1ccc2c(c1)OCO2,.,.,.,.,-4%[2.33 µM],.
O=[N+]([O-])c1cccc(CN2CCN(Cc3ccc(Br)cc3)CC2)c1,20µM*,-19%,20µM*,-11,3.5µM*,?
COc1ccccc1NC(=O)N(Cc1ccc2c(c1)OCO2)C1CCN(Cc2ccccc2)CC1,?,.,?,.,?,-4%
SMILES,JMJD2A Tudor inh,L3MBTL1 inh,BAZ2B inh,PI5P4Ka inh,G9a block,HP1b binding inh
O=[N+]([O-])NC1=NCCN1Cc1ccc(Cl)nc1,?,.,19%,-18,.,28%
CCC(C)C1O[C@]2(C=CC1C)CC1CC(C/C=C(\C)[C@H](OC3CC(OC)C(O[C@H]4CC(OC)[C@@H](O)C(C)O4)C(C)O3)[C@@H](C)/C=C/C=C3\COC4C(O)C(C)=C[C@H](C(=O)O1)[C@@]34O)O2 (stereo partly specified),.,.,.,.,-31%[2.33 µM],.
c1ccc2c(N3CCNCC3)cccc2c1,-16%,.,.,23,17µM*!,51%
CC(=O)n1cc(C=C2C(=O)NC(=O)NC2=O)c2ccccc21,?,.,-16%,?,10µM*,32%
COC(=O)c1ccc(NC(=O)c2cccn(Cc3ccccc3C)c2=O)cc1,-14%,.,4%,.,7%[59 µM],20%[57 µM]
CN1Cc2c(ccc3c2OCO3)[C@@H]2[C@@H](O)Cc3cc4c(cc3[C@@H]21)OCO4,.,.,.,.,21%[21.5 µM],.
CCOc1ccccc1NC(=O)c1sc2nc3c(cc2c1N)CN(Cc1ccccc1)CC3,0%,.,-2%[57.1 µM],.,?,53%
CC(C)(C)c1cc(C=C(C#N)C#N)cc(C(C)(C)C)c1O,3%,-20%,?,1,13µM*,18%
CCCCCCCCCCCC[N+](C)(C)CCOc1ccccc1,.,.,.,.,2%[59 µM],.
CSc1ncc(/C=C2/C(=O)NC(=O)N(c3ccc(Cl)cc3)C2=O)cn1,?,.,-16%,?,8.9µM*,-13%
O=C1NC(=O)N(Cc2ccccc2)C(=O)/C1=C\N1CCCc2ccccc21,-32%,?,-33%,?,?,15%
CN1CCC(c2c[nH]c3ccc(O)cc23)CC1,-16%,.,.,-2,13µM*!,38%
Cc1cccc(-n2c(/C=C/c3ccccc3O)nc3ccccc3c2=O)c1,-11%,.,-1%,.,-2%[59 µM],39%
CCOc1ccccc1N1CCN(Cc2cccc(OC)c2OC)CC1,1.8µM*,-8%,?,0,?,?
CCOC(=O)c1c(NC(=O)c2ccc(OC)cc2)sc2c1CCCCC2,18%,.,3%,.,?,57%
CC(=O)Nc1nc(CCl)cs1,-30%,.,-19%,?,20µM*,32%
O=C(COc1ccccc1[N+](=O)[O-])N1CCN(CCc2ccncc2)CC1,-16%,.,-29%,.,-30%[59 µM],38%
CN1C(=O)C(=Cc2ccccc2Oc2ccc(Cl)c(F)c2)C(=O)N(C)C1=O,10%,11%,19%,-52*,-21%,132%
O=C(O)/C=C\C(=O)Nc1ccc(Oc2ccc(Br)cc2)cc1,-14%,-4%,50µM*,-21,?,35%
C[C@]12N[C@@H](Cc3ccccc31)c1ccccc12,.,.,.,.,16%[21.5 µM],.

# Compound activity from PubChem BioAssay.
